# Screening data as filed in PubChem.
# DENV2 CPE rescue: inhibitors of DENV2 cytopathic effect; DENV2-infected cells, cytopathic effect rescue, plate reader; CPE inhibition, % at 9.99 µM; 350,000 compounds, 1.7% hits; in the data active = CPE inhibition above about 20%, passing the limit was not always enough; inconclusive = no clear call, values can overlap the other calls; tested in BHK-21 cells;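 note: 0% = median of neutral control wells and 100% = median of positive control wells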
# RAD52 inh: inhibitors of human RAD52 DNA annealing; recombinant RAD52 DNA annealing, FRET fluorescence; inhibition, % at 18.7 µM; 360,000 compounds, 0.46% hits; AID 651710;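 active = every replicate showing at least 50% inhibition; inconclusive = mean inhibition at least 50% but not in every replicate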
# RAD54 branch: blocks human RAD54 Holliday junction branch migration; inhibition, % at 10.4 µM; FAM/BHQ fluorescence; 360,000 compounds, 0.14% hits;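 active = mean normalized replicate activity at least 40 and at least half of replicates scoring 40 or more; inconclusive = only one of the two criteria met; inactive = mean below 40 and under half of replicates reaching 40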;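 note: 0% = median of neutral control wells and 100% = median of positive control wells; inhibitors cause a drop in the FAM fluorescence signal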
# dFosB activator: mouse delta FosB homodimer activation; 340,000 compounds, 0.99% hits; purified delta FosB, TAMRA-CDK5 oligo fluorescence polarization; percent of positive-control signal above neutral wells; activation, % at 25 µM; P13346;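 active = mean activation above about 17%, with every replicate also reaching it, limit read from the data, passing the limit was not always enough; inconclusive = only one of the two conditions met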
# MLL AF4-AF9 inh: inhibitors of human MLL-AF4/AF9 interaction. P42568. inhibition, % at 10 µM. 350,000 compounds, 0.47% hits. AlphaScreen, biotin-AF4 peptide binding to FLAG-AF9;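 active = every replicate reaching a set inhibition limit, whatever the replicate mean, cut at about 25% in these data; inconclusive = mean inhibition reaches that limit but some replicates miss it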;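 note: 0% = plate neutral control median and 100% = total signal loss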
# Target sequence (P42568 whole entry, looked up): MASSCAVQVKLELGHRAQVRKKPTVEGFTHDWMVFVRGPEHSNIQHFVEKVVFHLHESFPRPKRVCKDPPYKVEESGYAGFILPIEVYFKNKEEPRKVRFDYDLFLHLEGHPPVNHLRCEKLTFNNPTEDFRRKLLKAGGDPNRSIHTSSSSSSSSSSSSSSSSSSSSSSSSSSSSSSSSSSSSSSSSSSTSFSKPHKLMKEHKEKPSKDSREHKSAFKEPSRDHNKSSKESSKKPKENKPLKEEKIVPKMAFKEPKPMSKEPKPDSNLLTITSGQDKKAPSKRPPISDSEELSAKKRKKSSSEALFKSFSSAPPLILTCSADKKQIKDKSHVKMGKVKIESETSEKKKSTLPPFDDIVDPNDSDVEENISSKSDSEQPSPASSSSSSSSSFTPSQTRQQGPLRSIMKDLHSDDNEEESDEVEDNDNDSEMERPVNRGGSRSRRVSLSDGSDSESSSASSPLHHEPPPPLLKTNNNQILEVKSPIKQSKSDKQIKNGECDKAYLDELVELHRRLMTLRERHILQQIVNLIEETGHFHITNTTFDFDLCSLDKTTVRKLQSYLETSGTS
# GSIS activator: GLuc luminescence reporter in INS-1E cells, primary screen for activators of glucose-dependent secretion of insulin | 370,000 compounds, 0.61% hits | INS-1E GLuc reporter insulin secretion, 2-3 h | activation, % at 16.6 µM;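 active = lowest replicate activation of at least 40%, so every replicate reaches that level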;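 note: 0% = median of neutral control wells and 100% = median of IBMX positive control wells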
# * = called active by the depositor; ? = inconclusive; · = not tested or not shown. Hits are enriched below; roughly 3.1% of the tested compounds scored in any of these assays.
SMILES,DENV2 CPE rescue,RAD52 inh,RAD54 branch,dFosB activator,MLL AF4-AF9 inh,GSIS activator
COCC(=O)N1CCCCN2[C@H](CO)[C@@H](c3ccc(C#Cc4cccnc4)cc3)[C@H]2C1,32*,2,8,·,10,-10
C[C@H]1CN([C@@H](C)CO)C(=O)c2cc(-c3ccccc3)cnc2O[C@@H]1CN(C)C(=O)c1cccc(F)c1,·,·,·,·,·,-1
O=C(NCc1ccccn1)[C@@H]1[C@@H](CO)[C@@H]2Cn3c(cccc3=O)[C@H]1N2CC1CCCCC1,4,57*,11,·,0,30
Cc1cc2cc(C)c(NCCNC(=O)c3ccccc3)nc2cc1C,-1,10,4,-18,-1,-4
O=C(CN1CCOCC1)NCC[C@@H]1CC[C@H](NC(=O)Cc2ccccn2)[C@@H](CO)O1,23*,-27,-8,·,-1,7
COc1ccc2c3c([nH]c2c1)[C@@H](CO)N(C(=O)c1ccccn1)CC31CN(C(=O)C2CCCC2)C1,24*,-3,·,·,-4,9
CCOC(=O)c1sc(NC(=O)c2ccncc2)c(C#N)c1C,43*,-29,·,-2,3,·
Oc1nc(Nc2cccc(Cl)c2)sc1/C=C1\C=Nc2ccccc21,?,-31,-2,10,8,34
C[C@H]1CCCCO[C@H](CN(C)Cc2ccccc2)[C@@H](C)CN([C@@H](C)CO)C(=O)c2cc(NS(=O)(=O)c3ccc(F)cc3)ccc2O1,29*,30,-2,·,4,-10
CCOC(=O)c1c(C)n(CC(O)CN(CC)CC)c2cc(Br)c(OC)cc12 (stereo unspecified),-13,13,-8,5,-1,68*
COc1ccc(C(CCN2CCOCC2)c2c(OC)cc(OC)c3c(C)cc(=O)oc23)cc1 (stereo unspecified),56*,-14,-14,-10,-13,-9
COCCNC(=O)c1cc2c(=O)n(C)c3ccccc3c2n1C,7,-13,-5,-15,-2,21
C[C@@H]1CCCCO[C@H](CN(C)S(=O)(=O)c2cccs2)[C@@H](C)CN([C@@H](C)CO)C(=O)c2cc(NS(=O)(=O)c3cn(C)cn3)ccc2O1,-5,36,-2,·,-2,-4
C[C@@H]1CN([C@H](C)CO)C(=O)Cc2cc(NS(=O)(=O)c3cccs3)ccc2O[C@@H]1CN(C)S(=O)(=O)c1ccc(Cl)cc1,-5,20,3,·,2,-17
CN1C(=O)c2cc(NC(=O)NC3CCCC3)ccc2OC[C@H]2O[C@H](CC(=O)NC3CCC3)CC[C@@H]21,61*,11,1,·,-1,1
Cc1nc2ccccc2c(=O)n1-c1ccc(NS(=O)(=O)c2ccccc2)cc1,68*,-10,1,-6,-11,-6
CNC[C@H]1Oc2ccc(NC(=O)Nc3ccc(F)cc3)cc2CC(=O)N([C@@H](C)CO)C[C@@H]1C,-5,-9,7,·,-1,21
COCC(=O)N1CC2(CN(Cc3ccc(OC)cc3)C2)c2c([nH]c3cc(OC)ccc23)[C@H]1CO,-3,15,·,·,0,24
C[C@]12c3[nH]c4cc(-c5ccco5)ccc4c3CCN1C(=O)[C@@H](CC(=O)NCCc1ccccn1)C[C@@H]2C(=O)N1CCOCC1,50*,-21,-14,-11,3,9
Cn1c(=N)n(CC(=O)c2ccc(Br)cc2)c2ccccc21,66*,8,·,-3,·,-7
CCOC(=O)C1=C(C)N(c2ccccc2)C(=O)/C1=C\c1cccs1,·,·,3,-12,·,88*
CC=Cc1ccc2n(c1=O)C[C@@H]1[C@@H](CO)[C@H](C(=O)NCCC)[C@H]2N1C(=O)c1ccccc1F (mixture of isomers),-8,-5,10,·,0,8
C[C@@H]1CCCCO[C@H](CN(C)C(=O)C2CCCCC2)[C@@H](C)CN([C@@H](C)CO)C(=O)c2cc(NC(=O)Nc3cccc4ccccc34)ccc2O1,26*,4,3,·,0,-5
CN1C(=O)c2cc(NC(=O)NC3CCCC3)ccc2OC[C@@H]2O[C@@H](CC(=O)NC3CCC3)CC[C@@H]21,7,-2,-3,·,-1,6
CCC(=O)N1[C@@H]2c3ccc(-c4ccccc4F)c(=O)n3C[C@H]1[C@H](CO)[C@H]2C(=O)NC1CCC1,12,5,-7,·,-14,8
SMILES,DENV2 CPE rescue,RAD52 inh,RAD54 branch,dFosB activator,MLL AF4-AF9 inh,GSIS activator
C[C@@H]1CN([C@@H](C)CO)C(=O)c2cc(C#CCN(C)C)cnc2O[C@H]1CN(C)C(=O)Cc1cccnc1,1,-14,-3,·,-4,17
CCN(CC)c1ccc(NC(=S)Nc2ccc(F)cc2)cc1,0,-10,4,-6,27*,-36
C[C@@H]1CN([C@@H](C)CO)C(=O)c2cc(NC(=O)Nc3ccc(F)cc3)ccc2O[C@H]1CN(C)C,27*,17,11,·,-1,-6
NCC(O)COCCC12CC3CC(CC(C3)C1)C2 (stereo unspecified),·,·,4,-2,·,·
O=C(C[C@@H]1CC[C@@H]2[C@H](COC[C@@H](O)CN2C(=O)Nc2ccc(F)cc2)O1)NC1Cc2ccccc2C1,-15,6,-1,·,-2,-11
C=C(C)C(=O)Oc1ccc(N=Nc2ccc(C)cc2)ccc1=O,0,-19,-12,·,28*,·
CCOC(=O)c1ccc(N=c2sc(C(=O)OC)cc(=O)n2C2CC2)cc1,·,·,-1,-5,·,23
O=S(=O)(N[C@@H]1CC[C@@H](CCn2cc(-c3ccc(F)cc3)nn2)O[C@H]1CO)c1ccccc1F,-2,4,-5,·,-1,0
C[C@H](CO)N1C[C@H](C)[C@H](CN(C)Cc2ccccc2)OCCCC[C@H](C)Oc2ccc(NS(=O)(=O)c3ccc(Cl)cc3)cc2C1=O,-20,52*,-2,·,11,-10
CN1/C(=C\C=C(C#N)C#N)C(C)(C)c2ccccc21,4,-129,-94,113*,-1,-6
CN1C(=O)/C(=C/c2ccc3c(c2)OCO3)N=C1c1ccccc1,·,·,·,-11,·,40*
CCN(Cc1ccc(OC)c(COC)c1)CC1CCCN(CCc2cccc(F)c2)C1 (stereo unspecified),14,-16,-18,-3,5,-12
COc1cccc(NC(=O)Cn2c(=O)n(CCCC(=O)NCc3ccco3)c(=O)c3ccccc32)c1,·,·,6,-10,·,-10
CCOc1cccc(/C=C/C(=O)O)c1,-10,-1,-1,4,47*,16
C[C@@H]1CN([C@@H](C)CO)C(=O)c2cc(NC(=O)CCC(F)(F)F)ccc2O[C@@H]1CN(C)C(=O)Nc1ccc(C(F)(F)F)cc1,6,6,1,·,-1,-14
CC(C)(C(=O)N1CCC1(C)C(=O)Nc1ccccc1Br)c1ccccc1 (stereo unspecified),25*,-5,-6,·,-4,-13
CCN1C(=O)[C@H]2[C@@H](c3ccc(OC)cc3)N3C(=O)CN(CCOC)C(=O)[C@@]3(C)[C@H]2C1=O,98*,-8,-1,0,-5,·
C[C@@H]1CCCCO[C@@H](CN(C)S(=O)(=O)c2ccc(Cl)cc2)[C@H](C)CN([C@H](C)CO)C(=O)c2cc(NC(=O)Cc3ccccc3)ccc2O1,14,19,5,·,-1,-18
